Several values for one entry are separate records, joined by “and”; a condition that tells them apart may be missing. Identical values can stand only once. Records with an inconclusive call do not appear. Activity calls are given as the source filed them. The call rests on the fitted dose curve; in most records, active means well fitted inhibition curve with a large enough effect; inconclusive means small, poorly fitted or top-dose-only effect; inactive means no such curve, though single readings can be large or run the other way. *1 amine or outer side, *2 acyl side, *3 side chain or, on linkers, in order; H or OH if unused. Where a SMILES comes first, the peptide text is derived from it. Bridges are numbered along the chain shown (N, C = ends). Roman numbers before positions name the chains, in order. [ ]: non-standard residue; d: D form. ξ: configuration not given here. Actinocin(9to1) = Cc1c2oc3c(C)ccc(C(=O)[*:1])c3nc-2c(C(=O)[*:2])c(N)c1=O; aThr = C[C@H](O)[C@H](N)C(=O)O; NMeV = CN[C@H](C(=O)O)C(C)C; ξNMeV = CNC(C(=O)O)C(C)C; ξV = CC(C)C(N)C(=O)O; Sar = CNCC(=O)O
These compounds were tested on Zika virus NS2B-NS3 protease (linked) (assay: Optimization screen NINDS Rhodamine qHTS for Zika virus inhibitors: Linked NS2B-NS3 protease assay). Conditions: fluorogenic rhodamine substrate; series mostly up to 105 µM; activity change, negative = inhibition: at the top concentration.
Description: Avindra Nath, Ph.D., National Institute of Neurological Disorders and Stroke (NINDS), Bethesda, MD
Radhakrishnan Padmanabhan, Ph.D., Georgetown University (GU), Washington D.C.
Zika Virus causes congenital defects, including microcephaly and is associated with Guillain-Barre syndrome, eningoencephalitis and myelitis in infected adult. […] Using a target-based approach, we hope to establish a screening paradigm to uncover novel, cell-active NS2B-NS3 protease (Zika Virus) specific inhibitors from NCATS' collection of small molecules using qHTS.
Four assay panel was created to identify potential Zika Virus inhibitors. Namely, (1) GU unlinked NS2B-NS3 AMC tagged protease qHTS, (2) GU unlinked NS2B-NS3 Rhodamine tagged protease qHTS, (3) NINDS linked NS2B-NS3 AMC tagged protease qHTS, (4) NINDS linked NS2B-NS3 Rhodamine tagged protease qHTS. Active compounds were re-acquired and re-screened to confirm inhibition. Inhibitors were further screened against various confirmatory and counterscreens in dose response format.
Early Translation Branch (ETB)
National Center for Advancing Translational Sciences (NCATS), Rockville, MD
National Institute of Health (NIH), Bethesda, Maryland
For the linked assay, Nath lab (NINDS) provided the purified linked NS2B-NS3 protease which is consists of hydrophilic domain of NS2B linked to the NS3 protease domain by a flexible (-GGGGSGGGG-) linker. Control compound aprotinin is obtained from Thermo Scientific (#78432; Waltham, Massachusetts). Rhodamine110 substrate ([N-Cbz]-Nle-Lys-Arg-Arg-Rhod110-Arg-Arg-Lys-Nle-[N-Cbz]) was purchased from either Genscript or Bachem.
1536-well Protease (Rhodamine110 Substrate) Assay:
Briefly, 3 microL of enzyme (25 nM final concentration), in assay buffer (10 mM Tris-HCl pH 8.0 with 0.01% Tween 20) were dispensed into a 1,536-well solid-bottom black plate (Greiner Bio One, Monroe, NC). Twenty-three nL of compounds (final concentration range 7.28 nM to 114 microM) or control Aprotinin (final concentration range 3.47 nM to 114 microM) were transferred via Wako Pin-tool (Wako Automation, Richmond, VA). Samples were incubated (room temperature, protected from light) for 15 minutes followed by a 1 microL Rhodamine110 substrate addition (1.5 microM final concentration). Plates were then immediately read on a ViewLux High-throughput CCD imager (PerkinElmer, Waltham, MA) equipped with FITC fluorescence optics (480(20) nm excitation, 540(25) nm emission), then incubated (room temperature, protected from light) for 15 minutes (~15% conversion). The change in fluorescence intensity over the 15-minute reaction period was normalized against no-inhibitor and no-enzyme controls and the resulting percent inhibition data were fitted to a 4-parameter Hill equation. Aprotinin was used as intraplate control.

Activity change, negative = inhibition, inactive:
CC=CCC(C)C(O)C1C(=O)NC(CC)C(=O)N(C)CC(=O)N(C)C(CC(C)C)C(=O)NC(C(C)C)C(=O)N(C)C(CC(C)C)C(=O)NC(C)C(=O)NC(C)C(=O)N(C)C(CC(C)C)C(=O)N(C)C(CC(C)C)C(=O)N(C)C(C(C)C)C(=O)N1C (stereo not given) 23.1%
OC(c1cc(C(F)(F)F)nc2c(C(F)(F)F)cccc12)C1CCCCN1 (stereo not given) 6.78%
Cc1c2oc3c(C)ccc(C(=O)N[C@@H]4C(=O)NC(C(C)C)C(=O)N5CCC[C@H]5C(=O)N(C)CC(=O)N(C)C(C(C)C)C(=O)O[C@@H]4C)c3nc-2c(C(=O)N[C@@H]2C(=O)NC(C(C)C)C(=O)N3CCC[C@H]3C(=O)N(C)CC(=O)N(C)C(C(C)C)C(=O)O[C@@H]2C)c(N)c1=O (stereo not given in full) (I: T[ξV]P[Sar][ξNMeV] / II: T[ξV]P[Sar][ξNMeV]; ester I:1-I:C, II:1-II:C; linker I:N-II:N via Actinocin(9to1)) 8.56%
CCCCOc1ccc(C2C(=O)N(C3CCCCC3)CC(=O)N2C2CCCCC2)cc1 (stereo not given) 1.48%
CCOc1ccc(C2C(=O)N(C3CCCCCC3)CC(=O)N2CCc2ccc(Cl)cc2)cc1OC (stereo not given) 8.87%
O[C@@H](c1cc(C(F)(F)F)nc2c(C(F)(F)F)cccc12)[C@H]1CCCCN1 10.6%
C[S+](CC[C@H](N)C(=O)O)C[C@H]1O[C@@H](n2cnc3c(N)ncnc32)[C@H](O)[C@H]1O (stereo not given in full) -26.9%
Nc1ccn([C@@H]2O[C@H](CO)[C@@H](O)C2(F)F)c(=O)n1 -14.2% [at 228 µM]
CC(=O)Nc1ccc([C@H](C)C(=O)Nc2ncc(C(C)C)s2)cc1 1.33%
CC[C@@H]1O[C@]2(C=C[C@@H]1C)C[C@H]1C[C@H](CC=C(C)[C@@H](O[C@@H]3C[C@H](OC)[C@H](O[C@@H]4C[C@H](OC)[C@H](O)[C@H](C)O4)[C@H](C)O3)[C@@H](C)C=CC=C3CO[C@@H]4[C@@H](O)C(C)=C[C@@H](C(=O)O1)[C@]34O)O2 24.5% [at 48 µM]
C[C@H]1O[C@@H](O[C@H]2[C@@H](O)C[C@H](O[C@H]3[C@@H](O)C[C@H](O[C@H]4CC[C@]5(C)C6C[C@@H](O)[C@]7(C)[C@@H](C8=CC(=O)OC8)CC[C@]7(O)C6CC[C@@H]5C4)O[C@@H]3C)O[C@@H]2C)C[C@H](O)[C@@H]1O (stereo not given in full) 1.78%
Cc1c2oc3c(C)ccc(C(=O)N[C@@H]4C(=O)N[C@@H](C(C)C)C(=O)N5CCC[C@@H]5C(=O)N(C)CC(=O)N(C)[C@@H](C(C)C)C(=O)O[C@H]4C)c3nc-2c(C(=O)N[C@@H]2C(=O)N[C@@H](C(C)C)C(=O)N3CCC[C@@H]3C(=O)N(C)CC(=O)N(C)[C@@H](C(C)C)C(=O)O[C@H]2C)c(N)c1=O (I: [aThr]V[dP][Sar][NMeV] / II: [aThr]V[dP][Sar][NMeV]; ester I:1-I:C, II:1-II:C; linker I:N-II:N via Actinocin(9to1)) -4.07%
CCOc1ccc(C2C(=O)N(C3CCCCC3)CC(=O)N2Cc2ccc(F)cc2)cc1OC (stereo not given) -2.05%
C[C@H]1O[C@@H](O[C@H]2[C@@H](O)C[C@H](O[C@H]3[C@@H](O)C[C@H](O[C@H]4CC[C@@]5(C)[C@H](CC[C@@H]6[C@@H]5C[C@@H](O)[C@]5(C)[C@@H](C7=CC(=O)OC7)CC[C@]65O)C4)O[C@@H]3C)O[C@@H]2C)C[C@H](O)[C@@H]1O -1.02% [at 228 µM]
Cc1ccccc1CNc1ncnc2c1ncn2C1OC(CO)C(O)C1O (stereo not given) -2.08%
CCC(CC)(NC(=O)C(C)C)C(=O)N[C@@H](CCCN=C(N)N)C(=O)NC1(C(=O)NC(c2ccc(F)cc2)c2ccc(F)cc2)CCCC1 1.29%
NC(=O)C(=O)O 6.13%
CC1OC(OC2C(O)CC(OC3C(O)CC(OC4CCC5(C)C(CCC6C5CC(O)C5(C)C(C7=CC(=O)OC7)CCC65O)C4)OC3C)OC2C)CC(O)C1O (stereo not given) 8.89% [at 228 µM]
COc1c(C)c2c(c(O)c1C/C=C(\C)CCC(=O)OCCN1CCOCC1)C(=O)OC2 20.5%
CC(C)C[C@@H](NC(=O)[C@H](Cc1ccccc1)NC(=O)c1cnccn1)B(O)O -11.7% [at 228 µM]
CC(C)C[C@H](NC(=O)[C@H](Cc1ccccc1)NC(=O)c1cnccn1)B(O)O -2.87%
COc1c2occc2cc2ccc(=O)oc12 -34.5%
O=C1c2cccc3c2[C@@H](CCC3)CN1[C@@H]1CN2CCC1CC2 0.103%
Nc1ncnc2c1ncn2[C@@H]1O[C@H](C[C@@H](N)CC[C@H](N)C(=O)O)[C@@H](O)[C@H]1O 3.64%
N[C@H](C(=O)O)c1ccc(O)cc1 -5.22%

Potency, active:
CCCCCCCCc1ccc(CCC(N)(CO)CO)cc1 55.5 µM
CC[C@@H](C)[C@H]1O[C@]2(CC[C@H]1C)C[C@@H]1C[C@@H](CC=C(C)[C@@H](O[C@H]3C[C@H](OC)[C@@H](O[C@H]4C[C@H](OC)[C@@H](O)[C@H](C)O4)[C@H](C)O3)[C@@H](C)C=CC=C3CO[C@@H]4[C@H](O)C(C)=C[C@@H](C(=O)O1)[C@]34O)O2 39.3 µM
O=C(O)c1ccc(-n2nc(-c3ccccc3O)nc2-c2ccccc2O)cc1 8.79 µM
Oc1cc2ccccc2c2ccccc12 63.9 µM
O=c1cc(-c2ccccc2)oc2cc(O)c(O)c(O)c12 4.94 µM
O=C1c2c(O)ccc([N+](=O)[O-])c2C(=O)c2c([N+](=O)[O-])ccc(O)c21 12.7 µM and 6.39 µM
CNC(=O)c1cc(Oc2ccc(NC(=O)Nc3ccc(Cl)c(C(F)(F)F)c3)cc2)ccn1 16 µM
O=C(Nc1ccc([N+](=O)[O-])cc1Cl)c1cc(Cl)ccc1O 9.87 µM
CO[C@H]1C[C@@H](O[C@@H]2/C(C)=C/C[C@@H]3C[C@@H](C[C@]4(CC[C@H](C)[C@@H](C5CCCCC5)O4)O3)OC(=O)[C@@H]3C=C(C)/C(=N/O)[C@H]4OC/C(=C\C=C\[C@@H]2C)[C@]43O)O[C@@H](C)[C@H]1O 24.8 µM

Potency, inactive:
S=c1nc[nH]c2nc[nH]c12
CC(C)(C)CC(C)(C)c1ccc(OCCOCC[N+](C)(C)Cc2ccccc2)cc1
Cn1cnc([N+](=O)[O-])c1Sc1ncnc2nc[nH]c12
CCc1nc(N)nc(N)c1-c1ccc(Cl)cc1
Nc1nc(=S)c2[nH]cnc2[nH]1
Cc1c2oc3c(C)ccc(C(=O)N[C@@H]4C(=O)N[C@H](C(C)C)C(=O)N5CCC[C@H]5C(=O)N(C)CC(=O)N(C)[C@@H](C(C)C)C(=O)O[C@@H]4C)c3nc-2c(C(=O)N[C@@H]2C(=O)N[C@H](C(C)C)C(=O)N3CCC[C@H]3C(=O)N(C)CC(=O)N(C)[C@@H](C(C)C)C(=O)O[C@@H]2C)c(N)c1=O (I: T[dV]P[Sar][NMeV] / II: T[dV]P[Sar][NMeV]; ester I:1-I:C, II:1-II:C; linker I:N-II:N via Actinocin(9to1))
